Data on 108 sequences can be found in PubChem BioAssay AID1508600 (Functional Genomics Laboratory (NCATS/FGL), 2020).

Out of some 53,000 sequences screened, about 3,700 (7%) were called active. Only a selection was taken, and actives are over-represented in it overall. A number with no mark means an inactive call.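 The calls were made as follows: active = gene knockdowns whose robust z-score for IL-1 alpha signal is at least 2 or at most -2, so actives lie on both sides; inactive = the rest.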

A short description of this assay: Components of the Cytosolic LPS Sensing Pathway: Gene Identification via Genome-wide siRNA Screen.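 Also: robust z of the log signal after scaling to non-targeting control siRNA wells of the plate.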 As to conditions: RAW264.7 macrophages, IL-1a HTRF, actives lie on both sides, screened at 100 nM (by protocol), cells primed 5 h with Pam3CSK4 first. The procedure, abridged:
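RAW264.7; siRNA 100 nM final, RNAiMAX, 48h 37 degrees C; Pam3CSK4 5 h; LipidA + TransIT-TKO 24 h; IL-1a HTRF; CellTiter-Glo viability; robust z vs negative-control median.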
(TR-FRET usually uses a lanthanide donor and a delayed reading to cut background.)
As to GCGGUGAUGAGAGAAACCATT against Zfp617, the z-score was 0.872.

As for GCACGUACUGUUCUAGAAGTT against Kcng4, the z-score was 1.48.

As to GGACGACGACUUUUUAAAATT against Pnmal1, the z-score is 2.18 (active).

Consider GGGCGUGAUUUAUUUCUACTT against Mfsd6l, for which the z-score was 1.45.

As for GGCAUUUUUCGGAUUGACATT against Mmp27, the z-score is -0.807.

Turning to GCCUUUGAUAGUGGUGAAUTT against F11r, the z-score is -3 (active).

For the sequence GGGUUGAUUUGGUGUUUUATT against Usp46, the z-score was 0.673.

As for GGCAAACAACUGAAUAAGGTT against Pbsn, the z-score is -0.611.

Turning to GGAGAACAAGAUCUUACAGTT against Cby2, the z-score is -0.703.

In the case of CCGUACAUCGAGAAAUACATT against Hal, the z-score was 2.36 (active).

For the sequence GCUUCAAAACAAACCCUUGTT against Parp11, the z-score is -1.58.

For the sequence GGUUUGAAGUGUUGACAUUTT against Fam126a, the z-score is -0.474.

CCUAUCUUCCUGAAUACAUTT against Aqp7: the z-score was 2.71 (active).

As for CCUUCCUGUUGUCAUGAGATT against Eipr1, the z-score is -0.868.

Turning to GGUCAGAAGAGAUGCCAAUTT against Hcar1, the z-score was -0.494.

Turning to CCCAUACAAAGCACUUACATT against Otub1, the z-score was 0.589.

In the case of GGAGAAGAGGACAGAAGCCTT against Akt1s1, the z-score was 0.757.

For the sequence “CGGUACAUCAUUGCUGUCATT against Slc17a8”, the z-score is -2.22 (active).

As to GGUGGAACAGGCAGAAUUCTT against Syn2, the z-score was 1.92.

GGACAAGUACAGGUUCCUATT against Vrk3: the z-score is 0.536.

CCUUUGGUGAAGCCUGGAUTT against Kiss1: the z-score is -0.0609.

In the case of GGAUCGCUUAGUCUCAUGATT against Inip, the z-score was -0.493.

As for GGAUCAAUGUGGUACCUAUTT against Sf3a1, the z-score is -2.79 (active).

Take GCAGUAUAAGAAUUUCAUGTT against Thada: the z-score was -0.325.

For the sequence GGGUAGGAGGAAAGUGUUCTT against Olfr1093, the z-score was 1.55.

Take GAUGAAAGCUACAAUGAAGTT against Srpx2: the z-score is 1.67.

With GGCGUAAAAUUCAAACUCATT against Cr2, the z-score was 1.02.

Consider GGUACCAGGUAUCUUCAUUTT against Pard6g, for which the z-score is 2.95 (active).

Turning to GGCACUUUUGAUUUCAGAUTT against Nrd1, the z-score was 3.52 (active).

As to GCAUUCGAAAUGAAGAUAATT against Dnajb1, the z-score was -1.75.

Turning to GGUAUGCAUGAACAUAAUGTT against Prl7c1, the z-score was 0.788.

On to GGACACCAUAUGGUUAGCUTT against Tedc1, for which the z-score was -2.25 (active).

As for GGGAGAUGUUGUCAGGGUCTT against Rnasel, the z-score was -0.476.

With CCGUUCUGGCACAGAACAGTT against A830005F24Rik, the z-score was 1.41.

With GGCUUCAGCUAUUGGGCAATT against Vsig1, the z-score is 2.19 (active).

For the sequence GCUAUGAAGCAAUUGUGGATT against Fasn, the z-score was -0.527.

CGGUUCUUCCAUCAAAUGGTT against Prodh: the z-score is 1.07.

GGGUAACUGGUUUGUAUGATT against Gm4814: the z-score is 1.34.

On to CCAAGUUUUAGCACCUAAATT against Dcp1a, for which the z-score is 0.769.

On to CGCAGUGAGGAGUAUGAAGTT against Nin, for which the z-score is 3.53 (active).

Turning to GCAAGUGUUAGAACACAAGTT against Cish, the z-score was 0.823.

As for GGAUCAUAGUUACAAGGCUTT against L3mbtl2, the z-score is 0.458.

For the sequence GCAGGUGAAGAGUGAUUUUTT against Il10, the z-score is 0.318.

Consider GGCAUCUGAGCUGAGGAUUTT against Gem, for which the z-score was -0.295.

CGGUUGAUGGAAAAAUACATT against Ppef2: the z-score is 2.43 (active).

Consider GCUUUACCUCCUAUUAAUATT against Rgs9bp, for which the z-score is -0.91.

Regarding GGCCAAAUGGAAUAAGAAGTT against Wdr59, the z-score was 0.774.

Turning to GCCUUUACCCAAAUUAUCATT against Defb4, the z-score was 0.567.

For the sequence GGCUUAUACGCUCCAUAUUTT against Gykl1, the z-score is -0.214.

As to GGAAUAUUUUGCUUGUGUGTT against Dnmt3a, the z-score is -0.925.

Consider GGCAGGAAAUUCAUUUUAATT against Zfy2, for which the z-score was -1.43.

For GCACGAUGUCUCAGCUCUATT against Nipal3, the z-score is -2.89 (active).

As to GGAAGUCGAGUUGAAAUCGTT against Rida, the z-score is 0.755.

With GGAGAAGAAAACAUCAAGUTT against Hrh3, the z-score was 2.52 (active).

Consider GCCAAAGUCUUGCUAUGUGTT against Uba7, for which the z-score was -0.481.

CCUGAAAGCUAAUAUGAAATT against Defb44-ps: the z-score is 0.0593.

Take GGAUUUGUACACACUUCAATT against Tcim: the z-score was 1.48.

Consider GCUUGCUUAUGGCCUAUUATT against Ucma, for which the z-score was -2.05 (active).

For GCUCCUCCAUCAGUUAGAUTT against Ube2v2, the z-score is -1.06.

With GGCUCUGUUCUCCACAUUGTT against Phf5a, the z-score is -1.6.

For GGAUAUACAUGGUCUGUUUTT against Naip5, the z-score was 0.318.

With GCUGAACCAAACCCAAAUGTT against Snph, the z-score is 0.00664.

Consider GGCCAAUCAAGAUAGCCACTT against Dnajc1, for which the z-score is 1.12.

As for GCUGCUAGCAAAAAGAACUTT against Yaf2, the z-score is 2.24 (active).

As to GAUAAUUUGCACAUCCUCUTT against Nrn1l, the z-score was -0.999.

Regarding GGUUUUUGUUGUAAUAGGCTT against Olfr915, the z-score is -0.758.

With GGAUAAGGUAAUCUCGGUATT against Olfr710, the z-score is -0.472.

GGAUUAAGAAAGAAACAGGTT against Zfp438: the z-score is -0.387.

As to GGAUGAUGCCCGAAAGAACTT against Zfp536, the z-score was -4.55 (active).

For the sequence GGGCAAUGGGUGAUCUAAUTT against Phactr1, the z-score was 0.00934.

With GCAAUGGUUCAGUAUGUACTT against Tpgs2, the z-score was -2.01 (active).

Turning to GGUGGAGCAGAUGAAGAACTT against Hspbp1, the z-score was 0.447.

Take CGAAGUGAGAAUUGAAUUUTT against Zp2: the z-score was 1.51.

GGACAUGACCAAAAGGCUGTT against Zfp706: the z-score was 3.84 (active).

With CCUAUGCAUCAGACCUUUGTT against Nedd9, the z-score is 2.7 (active).

Take GGACCAAAAUCUAGAAUACTT against Zfp629: the z-score is -0.898.

For CCCAUCUCACUAUUUAAUATT against Lrrc3b, the z-score is -1.23.

CCGUGUAAGGUGUGGAGUGTT against Mcat: the z-score is -2.27 (active).

With “CCGAAUUUCUCCUAUUGGGTT against Olfr106-ps”, the z-score was -0.241.

On to GGUUAAAAACAACUGAAAGTT against 9630028B13Rik, for which the z-score is -1.04.

Take GGGUCAAAUCUGACUGCAUTT against Klf10: the z-score is 0.501.

Take GGCAUUACAGUGUUUCUGCTT against Tgfbr1: the z-score is -0.288.

In the case of GCUGCCUACCUGUGAAAGUTT against Pgam2, the z-score is 2.82 (active).

In the case of GGCCCUGACAGAGGAAAAATT against Impa2, the z-score was -1.16.

On to AACCAGAGGUCCUAAAUACTT against Mmp28, for which the z-score was -0.948.

For the sequence GGGAAAAUAUCUCAUAUCATT against Colec10, the z-score was -0.944.

For the sequence CCCAGAUACCUGGAAAACGTT against Fam189a1, the z-score is -2.17 (active).

For GGAGAAACUGGCAGACCUUTT against Washc3, the z-score was -0.388.

Consider GCAUUCAGAAAUUGAGGGUTT against Sin3b, for which the z-score is -0.0974.

For the sequence GCCUGGUACAGAACCAGUATT against Ntsr2, the z-score was 0.547.

Regarding GCCUUCAAGCCAAAGAUAGTT against Lin54, the z-score is -0.582.

Take GGCACAGACCUCACAGUUATT against Olfr64: the z-score was 0.534.

With CCCUUCUUCGGGUUUUAACTT against Kcna3, the z-score was 3.08 (active).

As for GCUGAAAAUAUACCAUUCATT against Colec10, the z-score was -0.798.

As for CCCAGGACGACGACUUUUUTT against Pnmal1, the z-score was -0.0664.

For CCAUUCUCCUCAGAUACUCTT against Slc25a17, the z-score was -1.38.

Take AUGGUAUACUAUUAUGCUGTT against Mup20: the z-score was 1.62.

For GGCUUGAAGAUGUCUAUGATT against Aptx, the z-score was -2.19 (active).

In the case of GGACAAGUCAAUUUGUUGGTT against Zfp36l1, the z-score is 0.277.

Take GGUCUACGGCACCUUCUAUTT against Bsnd: the z-score was -0.438.

As for GCAGAUCCGAAUCAAUGAGTT against Twf2, the z-score was 0.504.

As to GGGACUCAGUGUUUAUUGATT against Thsd4, the z-score is 0.216.

As to GGAACCUCUCAAUUUUGCGTT against Pik3ip1, the z-score is 0.659.

On to GGAAUAGGCCUUCUUGCUGTT against Matr3, for which the z-score is -0.395.

In the case of GGAGUUUGGAACUUCCAACTT against Tcf21, the z-score is 2.79 (active).

Take CCAUGUUUAUGGCACGCUGTT against Postn: the z-score was 0.536.

Regarding GGAAGAAGAUAAAGAGAAATT against Gtf2a1, the z-score was 1.09.

In the case of “GGAGAAGCCAGGAGUUUACTT against Klk6”, the z-score was 1.71.
